According to ChEMBL document CHEMBL3988442, “University of Dundee, Small-Polar-MMV Screening Library” (2021):
For some of these results: Results with a measured potency or affinity are listed apart.

Columns and labels:
Set-up in all cases: scale not given: direction of the effect not stated beside the values
[1] = target: Protein translocase subunit SecA (Escherichia coli (strain K12)) (UniProt P10408); assay: Assay to Identify E. coli SecA ATPase Inhibitors; assay type: functional; conditions: 30 µM
[2] = target: T1, Ubiquitin-activating enzyme e1, putative (Leishmania donovani (strain BPK282A1)) (UniProt E9BSI1); assay: Leishmania donovani Ubiquitin Activating Enzyme (LdE1); assay type: functional; conditions: 30 µM
T1 sequence (whole entry): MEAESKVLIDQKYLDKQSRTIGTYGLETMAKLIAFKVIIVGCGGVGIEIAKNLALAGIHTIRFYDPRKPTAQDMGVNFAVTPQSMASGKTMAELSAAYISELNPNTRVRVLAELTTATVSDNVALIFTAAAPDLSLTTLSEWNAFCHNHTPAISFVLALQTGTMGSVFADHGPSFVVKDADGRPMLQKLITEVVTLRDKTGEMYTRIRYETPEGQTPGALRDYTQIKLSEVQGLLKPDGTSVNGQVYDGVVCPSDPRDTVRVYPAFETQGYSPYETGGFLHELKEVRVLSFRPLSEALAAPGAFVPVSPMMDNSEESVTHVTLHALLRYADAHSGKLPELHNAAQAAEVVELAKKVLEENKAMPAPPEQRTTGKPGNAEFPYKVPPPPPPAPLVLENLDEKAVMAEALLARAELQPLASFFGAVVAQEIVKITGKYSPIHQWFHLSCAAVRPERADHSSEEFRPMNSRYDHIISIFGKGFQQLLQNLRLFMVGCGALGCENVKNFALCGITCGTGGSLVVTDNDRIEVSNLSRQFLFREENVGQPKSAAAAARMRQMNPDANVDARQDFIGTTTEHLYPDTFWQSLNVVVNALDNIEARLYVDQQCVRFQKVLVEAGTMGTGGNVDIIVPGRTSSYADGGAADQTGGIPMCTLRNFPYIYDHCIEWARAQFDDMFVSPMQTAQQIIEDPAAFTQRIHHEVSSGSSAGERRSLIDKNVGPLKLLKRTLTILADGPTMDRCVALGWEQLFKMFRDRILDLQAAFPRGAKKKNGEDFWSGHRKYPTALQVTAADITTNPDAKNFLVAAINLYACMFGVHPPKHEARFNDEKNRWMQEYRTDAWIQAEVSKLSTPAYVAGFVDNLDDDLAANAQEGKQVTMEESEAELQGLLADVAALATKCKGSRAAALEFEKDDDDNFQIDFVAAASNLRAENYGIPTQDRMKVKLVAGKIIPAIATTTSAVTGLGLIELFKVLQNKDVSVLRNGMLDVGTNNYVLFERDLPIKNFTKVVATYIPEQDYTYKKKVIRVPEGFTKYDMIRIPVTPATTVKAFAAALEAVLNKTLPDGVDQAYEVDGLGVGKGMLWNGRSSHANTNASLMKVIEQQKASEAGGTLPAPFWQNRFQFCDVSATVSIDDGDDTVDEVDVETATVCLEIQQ

[3] = target: AMP-activated protein kinase, AMPK (Homo sapiens) (UniProt P54646+O43741+P54619+Q9UGJ0+Q9Y478+Q13131+Q9UGI9); assay: AMP-dependent Kinase enzyme assay. An in vitro enzyme assay that detects ADP turnover that is directly proportional to AMPK activity. This uses naive AMPK that is activated during the assay with MK-8722; assay type: functional; conditions: 30 µM
[4] = target: Sialic acid-binding Ig-like lectin 9 (Homo sapiens) (UniProt Q9Y336); assay: Hs-Siglec9 ALPHAscreen SOP 20170721; conditions: 10 µM
Trypanosoma cruzi = assay: Trypanosoma cruzi phosphomannomutase and mannose-1-phosphate guanylyltransferase assay; assay type: functional; conditions: 10 µM
[5] = target: T2, Arginase-2, mitochondrial (Homo sapiens) (UniProt P78540); assay: in vitro enzyme assay to detect the production of urea directly proportional to the activity of Arginase II; assay type: functional; conditions: 33.3 µM; also: in the data most compounds retested in dose-response had high values
T2 sequence (whole entry): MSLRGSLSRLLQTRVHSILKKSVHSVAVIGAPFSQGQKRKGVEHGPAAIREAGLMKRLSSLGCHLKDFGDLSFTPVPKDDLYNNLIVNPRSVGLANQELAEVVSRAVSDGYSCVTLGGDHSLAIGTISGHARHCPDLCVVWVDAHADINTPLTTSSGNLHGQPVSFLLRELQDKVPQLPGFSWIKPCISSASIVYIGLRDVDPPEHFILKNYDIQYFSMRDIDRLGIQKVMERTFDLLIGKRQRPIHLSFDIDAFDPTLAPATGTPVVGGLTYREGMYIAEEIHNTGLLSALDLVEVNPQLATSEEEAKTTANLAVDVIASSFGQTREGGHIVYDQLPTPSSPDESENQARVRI

[6] = target: T3, Proteasome subunit beta (Trypanosoma cruzi) (UniProt O96673); assay: Trypanosoma cruzi proteasome chymotrypsin-like activity (TcProtChymo) assay.; also: in the data most compounds retested in dose-response had high values; assay type: functional; conditions: 9.37 µM
T3 sequence (whole entry): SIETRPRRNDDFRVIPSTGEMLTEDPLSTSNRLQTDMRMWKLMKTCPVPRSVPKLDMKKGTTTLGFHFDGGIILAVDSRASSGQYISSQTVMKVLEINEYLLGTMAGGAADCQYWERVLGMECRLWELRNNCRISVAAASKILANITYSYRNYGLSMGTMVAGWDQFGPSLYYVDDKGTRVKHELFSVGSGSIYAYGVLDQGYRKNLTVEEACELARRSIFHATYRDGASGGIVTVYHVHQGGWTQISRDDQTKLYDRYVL

Homo sapiens = species on record: Homo sapiens; assay: To identify inhibition of the IFN signalling (Jak-Stat) pathway via expression of an eGFP reporter gene under the control of an IFN-stimulated response element (ISRE) containing MxA promoter.; assay type: functional; conditions: 30 µM
[7] = target: T4, Tyrosyl-tRNA synthetase, putative (Trypanosoma cruzi (strain CL Brener)) (UniProt Q4DSP6); assay: Trypanosoma cruzi tyrosyl tRNA synthetase (TcYRS) _High Tyrosine SOP; assay type: functional; conditions: 30 µM; also: in the data most compounds retested in dose-response had high values
T4 sequence (whole entry): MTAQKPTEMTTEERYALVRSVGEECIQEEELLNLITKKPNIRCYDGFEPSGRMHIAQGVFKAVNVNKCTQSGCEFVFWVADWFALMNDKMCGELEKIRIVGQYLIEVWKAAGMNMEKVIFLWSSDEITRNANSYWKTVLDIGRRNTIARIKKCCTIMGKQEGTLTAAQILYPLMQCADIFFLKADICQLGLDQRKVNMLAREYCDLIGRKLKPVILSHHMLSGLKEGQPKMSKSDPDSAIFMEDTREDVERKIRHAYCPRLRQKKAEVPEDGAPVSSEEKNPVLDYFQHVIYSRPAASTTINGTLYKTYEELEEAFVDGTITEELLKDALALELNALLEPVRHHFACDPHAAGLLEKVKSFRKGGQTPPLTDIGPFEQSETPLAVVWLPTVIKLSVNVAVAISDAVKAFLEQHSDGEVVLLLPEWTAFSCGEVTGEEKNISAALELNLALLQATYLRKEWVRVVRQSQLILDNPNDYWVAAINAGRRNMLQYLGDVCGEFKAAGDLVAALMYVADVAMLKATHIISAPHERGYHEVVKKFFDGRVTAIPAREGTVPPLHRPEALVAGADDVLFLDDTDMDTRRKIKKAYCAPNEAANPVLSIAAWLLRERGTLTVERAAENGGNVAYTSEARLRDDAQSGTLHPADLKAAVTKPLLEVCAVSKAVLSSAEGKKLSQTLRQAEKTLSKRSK

[8] = target: T4, Tyrosyl-tRNA synthetase, putative (Trypanosoma cruzi (strain CL Brener)); assay: Trypanosoma cruzi tyrosyl tRNA synthetase (TcYRS) SOP; assay type: functional; conditions: 30 µM
[9] = target: Chromo domain-containing protein 1 (Saccharomyces cerevisiae (strain ATCC 204508 / S288c) (Baker's yeast)) (UniProt P32657); assay: ScCHD-1 Enzyme Inhibition Assay; assay type: functional; conditions: 30 µM; also: in the data most compounds retested in dose-response had high values
Sequence of Chromo domain-containing protein 1 (Saccharomyces cerevisiae (strain ATCC 204508 / S288c) (Baker's yeast)) (P32657 whole entry, the tested form may be a part): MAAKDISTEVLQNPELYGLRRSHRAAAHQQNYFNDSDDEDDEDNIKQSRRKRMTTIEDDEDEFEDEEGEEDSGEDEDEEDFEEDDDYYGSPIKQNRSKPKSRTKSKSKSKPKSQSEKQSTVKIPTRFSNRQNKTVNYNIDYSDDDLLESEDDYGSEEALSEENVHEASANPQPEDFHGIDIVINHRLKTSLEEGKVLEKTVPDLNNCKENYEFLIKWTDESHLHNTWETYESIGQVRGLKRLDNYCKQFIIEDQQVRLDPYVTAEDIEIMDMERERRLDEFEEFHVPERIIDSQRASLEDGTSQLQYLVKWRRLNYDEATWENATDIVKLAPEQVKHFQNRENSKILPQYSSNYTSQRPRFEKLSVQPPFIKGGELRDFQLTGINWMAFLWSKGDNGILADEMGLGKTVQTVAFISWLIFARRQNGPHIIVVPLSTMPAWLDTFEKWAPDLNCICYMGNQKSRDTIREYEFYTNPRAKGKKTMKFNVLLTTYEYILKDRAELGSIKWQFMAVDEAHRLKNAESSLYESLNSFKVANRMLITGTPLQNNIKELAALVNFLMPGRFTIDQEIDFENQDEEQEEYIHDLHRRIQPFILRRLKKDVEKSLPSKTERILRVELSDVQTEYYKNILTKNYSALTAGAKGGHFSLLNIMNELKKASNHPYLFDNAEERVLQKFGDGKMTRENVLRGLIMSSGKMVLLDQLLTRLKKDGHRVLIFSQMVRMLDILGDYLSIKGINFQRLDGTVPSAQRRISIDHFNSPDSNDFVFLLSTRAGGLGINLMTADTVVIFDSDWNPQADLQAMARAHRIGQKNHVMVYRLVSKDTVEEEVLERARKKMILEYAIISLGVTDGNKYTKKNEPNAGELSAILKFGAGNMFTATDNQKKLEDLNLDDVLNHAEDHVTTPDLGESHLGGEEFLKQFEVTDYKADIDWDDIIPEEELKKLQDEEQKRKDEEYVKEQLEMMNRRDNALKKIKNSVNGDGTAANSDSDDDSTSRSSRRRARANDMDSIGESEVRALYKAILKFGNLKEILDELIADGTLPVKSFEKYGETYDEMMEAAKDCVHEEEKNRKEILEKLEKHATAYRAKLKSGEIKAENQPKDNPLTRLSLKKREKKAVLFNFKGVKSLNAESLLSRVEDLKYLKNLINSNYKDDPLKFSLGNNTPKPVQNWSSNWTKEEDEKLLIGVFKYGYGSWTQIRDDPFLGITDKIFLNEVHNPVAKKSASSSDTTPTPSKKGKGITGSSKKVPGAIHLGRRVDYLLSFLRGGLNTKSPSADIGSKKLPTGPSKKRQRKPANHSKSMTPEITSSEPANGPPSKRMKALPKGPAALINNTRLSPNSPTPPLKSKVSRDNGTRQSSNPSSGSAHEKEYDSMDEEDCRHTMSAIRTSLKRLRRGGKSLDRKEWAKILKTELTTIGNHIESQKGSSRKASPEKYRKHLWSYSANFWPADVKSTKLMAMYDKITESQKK

Sequence of Protein translocase subunit SecA (Escherichia coli (strain K12)) (P10408 whole entry): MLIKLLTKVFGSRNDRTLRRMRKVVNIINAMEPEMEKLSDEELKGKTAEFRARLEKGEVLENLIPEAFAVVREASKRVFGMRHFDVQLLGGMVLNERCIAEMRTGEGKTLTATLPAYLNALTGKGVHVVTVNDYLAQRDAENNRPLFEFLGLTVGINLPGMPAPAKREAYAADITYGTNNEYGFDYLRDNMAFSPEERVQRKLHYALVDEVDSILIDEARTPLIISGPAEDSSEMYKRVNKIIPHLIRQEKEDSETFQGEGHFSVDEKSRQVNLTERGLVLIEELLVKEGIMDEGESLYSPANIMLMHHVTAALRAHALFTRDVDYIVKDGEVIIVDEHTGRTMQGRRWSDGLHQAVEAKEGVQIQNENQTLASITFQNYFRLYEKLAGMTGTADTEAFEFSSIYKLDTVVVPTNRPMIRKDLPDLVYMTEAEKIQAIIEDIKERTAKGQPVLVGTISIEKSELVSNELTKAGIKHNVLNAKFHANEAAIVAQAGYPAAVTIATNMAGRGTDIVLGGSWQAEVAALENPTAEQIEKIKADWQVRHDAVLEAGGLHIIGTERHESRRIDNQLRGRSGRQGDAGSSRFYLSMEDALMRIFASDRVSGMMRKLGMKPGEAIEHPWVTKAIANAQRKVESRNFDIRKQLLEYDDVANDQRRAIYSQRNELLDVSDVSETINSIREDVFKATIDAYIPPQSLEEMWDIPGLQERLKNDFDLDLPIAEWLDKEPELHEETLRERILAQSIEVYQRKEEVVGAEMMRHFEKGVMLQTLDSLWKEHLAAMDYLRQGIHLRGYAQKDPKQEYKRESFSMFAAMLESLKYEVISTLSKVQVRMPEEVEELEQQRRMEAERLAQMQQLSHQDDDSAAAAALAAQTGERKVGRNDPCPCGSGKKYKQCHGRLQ
Sequence of Sialic acid-binding Ig-like lectin 9 (Homo sapiens) (Q9Y336 whole entry): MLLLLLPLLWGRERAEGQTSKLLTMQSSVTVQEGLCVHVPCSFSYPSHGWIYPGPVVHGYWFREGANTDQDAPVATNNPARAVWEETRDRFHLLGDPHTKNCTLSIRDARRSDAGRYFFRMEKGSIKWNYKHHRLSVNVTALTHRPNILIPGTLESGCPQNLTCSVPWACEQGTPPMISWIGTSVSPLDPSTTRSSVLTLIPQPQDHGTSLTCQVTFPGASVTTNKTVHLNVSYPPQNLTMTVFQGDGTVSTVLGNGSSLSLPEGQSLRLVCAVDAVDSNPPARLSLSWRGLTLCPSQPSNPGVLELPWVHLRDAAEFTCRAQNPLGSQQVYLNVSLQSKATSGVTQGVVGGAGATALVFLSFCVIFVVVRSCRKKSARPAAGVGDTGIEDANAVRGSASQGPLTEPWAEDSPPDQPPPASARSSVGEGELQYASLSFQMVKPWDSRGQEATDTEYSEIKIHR

SMILES	Percent Effect [1]	Percent Effect [2]	Percent Effect [3]	Percent Effect [4]	Percent Effect (Trypanosoma cruzi)	Percent Effect [5]	Percent Effect [6]	Percent Effect (Homo sapiens)	Percent Effect [7]	Percent Effect [8]	Percent Effect [9]
COc1ncccc1NC(=O)C1CC(=O)N(Cc2ccccn2)C1 (stereo unspecified)	-1.71%	10.5%	4.85%	-1.28%	-4.97%	-2.37%	22.3%	-2.21%	4.25%	13%	-2.98%
CC(C)c1nc2c(n1C)CCN(CC(=O)Nc1ccc(Cl)cn1)C2	-1.64%	15.6%	1.07%	6.83%	0.686%	-2.32%	19.8%	6.83%	4.76%	21.2%	-21.7%
COC(=O)c1sccc1S(=O)(=O)N1CCC(Oc2ncccc2Cl)CC1	-6.92%	-8.22%	18.7%	1.08%	4.9%	-0.455%	3.02%	35.1%	-19.4%	-20%	-1.89%
CC[C@@]1(O)CCN(C(=O)c2ccsc2)C[C@H]1O	-3.94%	4.17%	-1.21%	-6.46%	-2.82%	3.09%	12.3%	-3.4%	4.21%	5.13%	0.37%
Cc1nc(C2CCN(C(=O)c3cccnc3)CC2)c2sccn12	-1.59%	1.35%	6.93%	4.07%	3.36%	3.48%	7.8%	-15.3%	2.15%	6.49%	-6.97%
Cc1ccccc1-n1ncc(C(=O)N2CCCC2c2cnn(C)c2)c1C (stereo unspecified)	-1.92%	10.8%	-5.91%	-5.79%	7.71%	-0.924%	5.57%	-8.29%	3.96%	18.3%	-5.96%
CCS(=O)(=O)N1C[C@H]2CN(Cc3cccnc3)C(=O)[C@H]2C1	-1.39%	2.7%	0.503%	1.84%	-6.25%	0%	10.9%	19.2%	4.95%	6.1%	1.54%
Cn1ccc(C(=O)NC2CCC23CCN(C(=O)N2CCCC2)CC3)c1 (stereo unspecified)	-3.06%	16.2%	3.04%	-9.67%	3.42%	-6.05%	19.2%	-7.3%	6.49%	15.4%	1.18%
Cc1cccc(CN2CCC3(CCCN(C(=O)c4ccsc4)C3)C2=O)n1 (stereo unspecified)	-2.33%	0%	10.5%	-2.49%	0.0986%	-0.645%	3.48%	-3.21%	3.17%	3.85%	87.7%
Cc1cnc(CN(C)CC2CCCN2c2cccnn2)cn1 (stereo unspecified)	1.21%	15.6%	-9.07%	-13.5%	1.27%	-5.26%	17.1%	4.87%	6.67%	25.9%	-25.4%
O=C(Nc1ncn(CC(=O)N2CCCCCC2)n1)C1CCCO1 (stereo unspecified)	-2.31%	7.89%	0.569%	1.68%	-6.39%	4.6%	1%	17.6%	2.45%	9.76%	-1.04%
